Experimental data as given in the supplement of paper PMC10681739.

target: T1, ETS1 (UniProt P14921); test: ETS1 binding intensity (PBM fluorescence), ETS1 alone (arbitrary fluorescence units); higher = stronger binding; conditions: ETS1 concentration 1 nM; RUNX1 concentration 0 nM
T1 sequence: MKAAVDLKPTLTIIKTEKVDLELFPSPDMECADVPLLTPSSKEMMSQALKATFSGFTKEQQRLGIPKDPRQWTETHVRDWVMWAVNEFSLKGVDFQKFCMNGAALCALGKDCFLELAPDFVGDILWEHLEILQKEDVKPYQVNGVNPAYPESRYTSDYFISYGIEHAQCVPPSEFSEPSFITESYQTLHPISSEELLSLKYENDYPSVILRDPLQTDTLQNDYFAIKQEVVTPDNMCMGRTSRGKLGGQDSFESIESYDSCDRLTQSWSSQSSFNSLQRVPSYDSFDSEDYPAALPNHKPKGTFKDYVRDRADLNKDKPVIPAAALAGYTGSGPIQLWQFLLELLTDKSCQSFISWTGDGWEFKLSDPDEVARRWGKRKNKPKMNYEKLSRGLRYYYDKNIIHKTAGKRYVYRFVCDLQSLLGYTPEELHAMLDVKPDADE
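Wherever RUNX1 binding intensity (PBM fluorescence), RUNX1 alone is given: Full-length recombinant human RUNX1 bound to double-stranded 36-bp genomic probes on a high-density microarray, scored as Alexa488 fluorescence per spot via anti-RUNX1 antibody, median of four replicate spots.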

| Sequence | ETS1 binding intensity |
| --- | --- |
| ACCACCCACTTCCCGCGCAGTTCCAAACCGCGACCA | 302 |
| CCCAGCCGAGGGAGGAAGCCTGCGGTCACTGCCATC | 402 |
| AAAGCAAAGTCAAGAGGATGTGGTGACCAATTCTGC | 1320 |
| TCAGAACCAGGAAACTGAAGGCGGTTACTCCACATA | 526 |
| CTGCTGGCGTTCCCGGATGTGCGGTGGCGGTGCTAC | 4900 |
| CTCGTGCGTCACTTCCGCCCCGCAGACCCGCCCACT | 2410 |
| AAAGAGGAAATCACATACCCGAAAACCACATGCACA | 513 |
| GGCTCGGCAAACATCCGGCTCCGCGGTGGAACGGGA | 1430 |
| CATTTACAGAAAAGGAAACCGCAAGTTTGAGCAAGT | 976 |
| ACCATATCCTGAGAATGAACCATGTGGTGGATGCAC | 519 |
| GATGGGCGAGTCAGGAAACCACAGCTCTGAGGGTGG | 607 |
| GGTCCGGAAACGATTCTGGACCTGCGGGTATATCCA | 1050 |
| TTGTGCTTCCTGCTCATGAGATTGCTAGCGGTTACT | 491 |
| GCCATCCAGGAAGTACAGACTCCCTGACCGCACTGA | 1030 |
| CCCGACTTCCGCCGCTGGTGGCCACCCGCAGGTAGT | 732 |
| GTGAATGAGGGGGAAGGAAGTGGTTTGGAAAAATAC | 1890 |
| AGCTTGCGCAGGAAGTCTGCGGCAGGAGGGCGTCCT | 1920 |
| GTTGTCTTGCCCAAAGGAAGTGGTTACTAGACCAGA | 1770 |
| GTCTTTCACTCCACTTCCGCCCCCACAAAACATACA | 2850 |
| ACTCCCTAGAGCAGGAAGCCTGTGGTTTGTAATTGG | 1140 |

| Sequence | ETS1 binding intensity |
| --- | --- |
| CTCCGCCAGCCACCGGAACTGCGGCCCAGCAAAAAG | 2590 |
| AACTTAGCTTCCGGGAAGAAGGCGAGCGGTGGGAGG | 780 |
| AACAACTGACCGGACAGAACACAGCCACAAAACACG | 606 |
| AACAGTCACATCCGGGGCCGAGAGGAACCGCGAACG | 1100 |
| TCTGGGACAGGAAAGACTTGTGGTTACTGCTGTTGA | 808 |
| AAACTACTTTCCTTCCTACCAAAACCACACTAAAGA | 620 |
| ACTCCTCCCGCTTCCGCTGCCGCAGCCGGTCGTAAC | 1280 |
| TTAACCAGACATTTCCTGTGGTCTAAGGTGACCCCA | 859 |
| GAAACCGGAAGCGGCGGCTGTCCGCGGTGCCGGCTG | 5800 |
| TGTCGGGCGGATGTGTACCGGCGGTAATATAGTAAG | 2300 |
| GCGCAAGGATCCGGTTTGTTGTGGTGTGGGGAGGGG | 517 |
| GGACCGGAAGTTAAGGCGTTCGCGGCGTGTGGTAAG | 8560 |
| TTGGAAACAGACAGGAAGCCACAGGCAGTAAACATT | 3300 |
| GTAAATAAAGAGGAAGTCCCTATGCGGGGGATGGGG | 1910 |
| TCGTGAAAAAGGAAGTGGATAAAGTGGTTACGGCAA | 2040 |
| TACTACTTACCAGCAGGATGTGGTCCCTGCCCACTG | 3230 |
| AGAAAAGGAAATGGTGGGCTGCACACCACAGCTCAC | 477 |
| AGCTGAAGGGCAGGATGTGGTTTCAGCATTCGGTGA | 3090 |
| GCTGATAAAACAGGATGTGGTAAAGAAGCCGGCCAA | 5160 |
| GCTCAAGTACCGGAAAGGCCCGCAGAAAGAAGGGCA | 1400 |

target: RUNX1 (UniProt Q01196); test: RUNX1 binding intensity (PBM fluorescence), RUNX1 alone (arbitrary fluorescence units); higher = stronger binding; conditions: RUNX1 concentration 2 nM; ETS1 concentration 0 nM
Sequence (Q01196 whole entry): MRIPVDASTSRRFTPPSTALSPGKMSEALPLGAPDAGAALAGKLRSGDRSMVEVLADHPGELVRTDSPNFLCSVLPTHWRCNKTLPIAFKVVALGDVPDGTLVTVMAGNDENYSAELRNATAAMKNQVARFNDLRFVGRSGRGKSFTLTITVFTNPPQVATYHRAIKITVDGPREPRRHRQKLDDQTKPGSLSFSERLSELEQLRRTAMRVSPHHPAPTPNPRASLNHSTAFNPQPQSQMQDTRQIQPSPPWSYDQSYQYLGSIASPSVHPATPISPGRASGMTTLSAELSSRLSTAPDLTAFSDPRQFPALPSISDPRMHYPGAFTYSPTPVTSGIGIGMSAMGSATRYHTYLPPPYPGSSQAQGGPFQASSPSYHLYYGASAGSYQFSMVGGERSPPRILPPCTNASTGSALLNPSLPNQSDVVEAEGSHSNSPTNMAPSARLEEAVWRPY
Method: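 Cooperative gcPBM on 36-bp genomic probes with neighbouring ETS1 and RUNX1 sites. Recombinant human RUNX1 (2 nM) was incubated alone or with ETS1 (25 nM) and detected with anti-RUNX1 antibody plus Alexa488 secondary. Values are medians over 4 replicate spots; the RUNX1+ETS1 data were normalised to the RUNX1-only data. The probes sit in constant array flanks that are not printed.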

| Sequence | RUNX1 binding intensity |
| --- | --- |
| ACCACCCACTTCCCGCGCAGTTCCAAACCGCGACCA | 1590 |
| CCCAGCCGAGGGAGGAAGCCTGCGGTCACTGCCATC | 1640 |
| AAAGCAAAGTCAAGAGGATGTGGTGACCAATTCTGC | 685 |
| TCAGAACCAGGAAACTGAAGGCGGTTACTCCACATA | 742 |
| CTGCTGGCGTTCCCGGATGTGCGGTGGCGGTGCTAC | 753 |
| CTCGTGCGTCACTTCCGCCCCGCAGACCCGCCCACT | 1050 |
| AAAGAGGAAATCACATACCCGAAAACCACATGCACA | 944 |
| GGCTCGGCAAACATCCGGCTCCGCGGTGGAACGGGA | 785 |
| CATTTACAGAAAAGGAAACCGCAAGTTTGAGCAAGT | 25200 |
| ACCATATCCTGAGAATGAACCATGTGGTGGATGCAC | 795 |
| GATGGGCGAGTCAGGAAACCACAGCTCTGAGGGTGG | 950 |
| GGTCCGGAAACGATTCTGGACCTGCGGGTATATCCA | 776 |
| TTGTGCTTCCTGCTCATGAGATTGCTAGCGGTTACT | 803 |
| GCCATCCAGGAAGTACAGACTCCCTGACCGCACTGA | 1140 |
| CCCGACTTCCGCCGCTGGTGGCCACCCGCAGGTAGT | 789 |
| GTGAATGAGGGGGAAGGAAGTGGTTTGGAAAAATAC | 949 |
| AGCTTGCGCAGGAAGTCTGCGGCAGGAGGGCGTCCT | 687 |
| GTTGTCTTGCCCAAAGGAAGTGGTTACTAGACCAGA | 793 |
| GTCTTTCACTCCACTTCCGCCCCCACAAAACATACA | 6600 |
| ACTCCCTAGAGCAGGAAGCCTGTGGTTTGTAATTGG | 1040 |

| Sequence | RUNX1 binding intensity |
| --- | --- |
| CTCCGCCAGCCACCGGAACTGCGGCCCAGCAAAAAG | 927 |
| AACTTAGCTTCCGGGAAGAAGGCGAGCGGTGGGAGG | 735 |
| AACAACTGACCGGACAGAACACAGCCACAAAACACG | 936 |
| AACAGTCACATCCGGGGCCGAGAGGAACCGCGAACG | 894 |
| TCTGGGACAGGAAAGACTTGTGGTTACTGCTGTTGA | 1390 |
| AAACTACTTTCCTTCCTACCAAAACCACACTAAAGA | 2140 |
| ACTCCTCCCGCTTCCGCTGCCGCAGCCGGTCGTAAC | 1310 |
| TTAACCAGACATTTCCTGTGGTCTAAGGTGACCCCA | 1020 |
| GAAACCGGAAGCGGCGGCTGTCCGCGGTGCCGGCTG | 717 |
| TGTCGGGCGGATGTGTACCGGCGGTAATATAGTAAG | 753 |
| GCGCAAGGATCCGGTTTGTTGTGGTGTGGGGAGGGG | 814 |
| GGACCGGAAGTTAAGGCGTTCGCGGCGTGTGGTAAG | 626 |
| TTGGAAACAGACAGGAAGCCACAGGCAGTAAACATT | 753 |
| GTAAATAAAGAGGAAGTCCCTATGCGGGGGATGGGG | 850 |
| TCGTGAAAAAGGAAGTGGATAAAGTGGTTACGGCAA | 792 |
| TACTACTTACCAGCAGGATGTGGTCCCTGCCCACTG | 809 |
| AGAAAAGGAAATGGTGGGCTGCACACCACAGCTCAC | 728 |
| AGCTGAAGGGCAGGATGTGGTTTCAGCATTCGGTGA | 791 |
| GCTGATAAAACAGGATGTGGTAAAGAAGCCGGCCAA | 817 |
| GCTCAAGTACCGGAAAGGCCCGCAGAAAGAAGGGCA | 748 |
